From PubChem
Pf growth 48h – Primary qHTS for delayed death inhibitors of the malarial parasite plastid, 48 hour incubation. 310,000 tested, 5.9% active. P. falciparum luciferase growth in erythrocytes, 48 h. AID 504832, 2011. Potency, µM (titrated, usually from 28.7 µM), hits mostly inhibitors
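Cell-based growth assay: transgenic P. falciparum expressing firefly luciferase, cultured in red cells within RPMI 1640 containing 0.5% w/v Albumax, 24 mM bicarbonate and gentamycin. A drop in luciferase activity indicates inhibition.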
HCV inh – qHTS Assay for Inhibitors of Hepatitis C Virus (HCV); 340,000 tested, 3.4% active; AID 651820, 2012; Potency, µM (top dose mostly 41.8 µM), most hits filed as inhibitors; Huh7.5.1 HCVcc-Cre infection, luciferase reporter, 44 h
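Reporter virus HCVcc-Cre (~0.5 moi) infects cells exposed to compound; seeding density 1,000 cells/well with 4 h settling beforehand. Luminescence, 15 sec read, taken 44 h post-infection following a 15 min RT substrate incubation.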
CHX counter – Cycloheximide Counterscreen for Small Molecule Inhibitors of Shiga Toxin. cell reporter, cycloheximide protein synthesis inhibition counterscreen. max response, %. 300,000 tested, 12% active; in the data active means max response mostly above about 13%, no sharp cut-off; inactive means mostly below about 14%; further: read at 38.3 µM for the half of the compounds with a filed dose
HCMV antiviral – qHTS Assay for inhibitors of the human cytomegalovirus (HCMV); HFF cells, HCMV-luciferase reporter, 72 h; hits give low values; activity change, negative = inhibition, % at 57.5 µM; 410,000 tested, 4.5% active; in the data active means activity change below about -60%; inconclusive means no clear call, values can overlap the other calls; inactive means above about -39%
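Two-dose cell screen: HFF monolayers treated with compounds and infected with luciferase-expressing HCMV at 1 PFU/cell, 72 h at 37C, then lysed for luciferase measurement.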
Pf growth 96h – Primary qHTS for delayed death inhibitors of the malarial parasite plastid, 96 hour incubation; P. falciparum luciferase reporter growth, 96 h; Potency, µM (series often up to 28.7 µM), most hits filed as inhibitors; 320,000 tested, 6.9% active; AID 504834, 2011
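Cell-based qHTS: luciferase-tagged P. falciparum in erythrocytes (2% hematocrit, 0.05% parasitemia final) incubated with compounds for 96 hours, 37 C, 5% CO2; luciferase detection reagent then added and luminescence measured.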
Shiga inhibitor – A qHTS for Small Molecule Inhibitors of Shiga Toxin; Vero cells, Shiga toxin protein synthesis inhibition reporter; inhibition, % at 38.7 µM; 290,000 tested, 9.2% active; AID 2315, 2010; in the data active means inhibition mostly above about 28%, no sharp cut-off; inactive means mostly below about 43%
Numbers stand for hits; . = inactive; ? = inconclusive; / = no result given; [ ] = remark or other dose. The list is not random: actives were taken first. Their share in the collection is about 21%. Unless noted, the call rests on the fitted dose curve; in most records, active means well fitted inhibition curve with a large enough effect; inconclusive means small, poorly fitted or top-dose-only effect, or another doubt; inactive means no such curve, though single readings can be large or run the other way.

SMILES | Pf growth 48h | HCV inh | CHX counter | HCMV antiviral | Pf growth 96h | Shiga inhibitor
COc1ccc(C)cc1NC(=O)C(c1ccccc1)N1CCN(CC(=O)NC2CC2)CC1 (stereo unspecified) | 2.33µM | . | / | . | 2.08µM | /
O=C(Nc1ccc(Cl)cn1)C1COc2ccccc2O1 (stereo unspecified) | ? | . | 29 | . | . | 51
CCOC(=O)Cn1nnc(-c2cccc(OC)c2)n1 | . | ? | 43 | . | / | 109
O=C(NCc1ccncc1)C(=O)Nc1nccs1 | . | . | . | . | . | .
COc1ccc(OC)c(Nc2nn3c(=O)c4ccccc4nc3s2)c1 | . | / | / | / | . | /
COc1ccccc1NC(=O)CN1CCN(CC(=O)Nc2cc(C)ccc2OC)CC1 | ? | . | . | . | . | .
COc1cc(CNCc2ccccn2)ccc1OCc1ccc(Cl)cc1Cl | ? | ? | . | . | 10µM | .
CN(C)c1cccc2c1C(=O)c1ccccc1C2=O | . | ? | 13 | ? | . | .
COC(=O)[C@@H]1C[C@H]1[C@@H](NC(=O)c1cc(C)on1)c1ccccc1 | / | . | / | . | / | /
Cc1ncc([N+](=O)[O-])n1CCOC(=O)NC(NCc1ccccc1)C(Cl)(Cl)Cl (stereo unspecified) | 8.3µM | . | . | . | 0.33µM | .
O=C(c1ccc(S(=O)(=O)c2cccc(Cl)c2)c([N+](=O)[O-])c1)N1CCN(c2ccccn2)CC1 | ? | ? | 22 | -78 | ? | .
COc1ccc(CCNC(=O)C(=O)NCC(c2cccs2)S(=O)(=O)c2cccs2)cc1 (stereo unspecified) | / | / | / | . | / | /
COc1ccc(CCN2CCCC(CN(C)C(=O)c3ccoc3C)C2)cc1 (stereo unspecified) | . | . | 32 | . | ? | 40
CCOC(=S)SCC(=O)N1CCc2ccccc2C1C1C(=O)CCCC1=O (stereo unspecified) | . | . | . | . | . | .
CC(CNC(=O)C1CCN(Cc2cc3ccccc3n2Cc2ccccc2)CC1)c1ccccc1 (stereo unspecified) | / | / | / | . | / | /
C/C(=N\Nc1nc(C)cc(C)n1)c1ccc(C)o1 | . | . | 21 | ? | ? | .
N[C@@H](Cc1cnc[nH]1)C(=O)O | . | / | / | / | . | /
CN(C)c1ccc(-c2cc([C@H]3[C@@H]4C=CCC[C@@]4(C)C(=O)N3Cc3ccccc3)ccc2F)cc1 | ? | .[8.37 µM] | . | . | ? | .
COc1ccc(CNC(=O)c2sccc2-c2ccccc2)cc1OC | . | . | . | -71 | ? | .
O=C(/C=C/c1ccccc1[N+](=O)[O-])Oc1ccccc1 | . | / | . | / | . | .
Cc1c([N+](=O)[O-])c([N+](=O)[O-])nn1CC(=O)N1CCOCC1 | . | . | . | . | ? | .
CCOC(=O)Cn1nnnc1C(CC)N(Cc1cccs1)Cc1cc2ccc(OC)cc2[nH]c1=O (stereo unspecified) | . | . | 8.5 | . | ? | .
COc1cccc(-c2nnn(C/C(N)=N/O)n2)c1 | . | . | 37 | . | 2.3µM | .
COc1cccc(C(=O)Nc2nnc(Cc3ccc(OC)c(OC)c3)s2)c1 | 11.7µM | . | . | . | . | .
CCCOc1cccc(C(=O)Nc2cccc(-c3nc4ncccc4o3)c2C)c1 | / | / | / | . | / | /
SMILES | Pf growth 48h | HCV inh | CHX counter | HCMV antiviral | Pf growth 96h | Shiga inhibitor
COc1cccc(CN2CCN(c3cccc(C(F)(F)F)c3)CC2)c1OC | . | . | . | . | / | .
COc1cc(CCC(C)=O)ccc1OC(=O)c1c(-c2c(F)cccc2Cl)noc1C | / | / | / | . | / | /
CCC/C(O)=C1\C(=O)CC(c2ccccc2)CC1=NCCc1c(C)[nH]c2ccc(C)cc12 (stereo unspecified) | 1.9µM | .[8.37 µM] | . | . | ? | .
Cc1c(C(=O)NCc2cccc(C(F)(F)F)c2)sc(=O)n1Cc1ccc(S(=O)(=O)N(C)C)cc1 | / | / | / | . | / | /
CCOC(=O)C1=CC[C@@H](c2cc3cc(OC)ccc3n2C)N(S(=O)(=O)c2ccc(C)cc2)[C@H]1C(=O)OCC | / | . | / | . | / | /
CN(C)Cc1c(C(C)(C)O)[nH]c2cc(F)ccc12 | / | / | / | . | / | /
CSc1cccc(NC(=O)c2cccc3cccnc23)c1 | . | ? | 34.0 | . | . | 98.2
O=S(=O)(c1ccccc1)c1nnn2c1nc(NC1CCCCCC1)c1sccc12 | / | / | / | . | / | /
